Assay results published in PubChem BioAssay (Tox21).
Results filed as inconclusive are left out. The source made the active and inactive calls. Unless noted, the call rests on the fitted dose curve; in most records, active means well fitted curve in the direction sought with a large enough effect in the repeat runs; inconclusive means weak or mixed curves; inactive means no such curve, though single readings can be large; an effect the other way counts as inactive or inconclusive.

How the values were obtained:
[1] = target: Aryl hydrocarbon receptor (Homo sapiens) (UniProt P35869); experiment: qHTS assay to identify small molecule that activate the aryl hydrocarbon receptor (AhR) signaling pathway (AID 743085); further: nearly all actives have a fitted effect of over 15% in size; further: potency means the concentration at half of the fitted maximal effect;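 on activation: HG2L7.5c1 human HepG2 liver cells with stably integrated DRE-driven firefly reporter; series mostly up to about 70 µM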
Aryl hydrocarbon receptor (Homo sapiens), sequence (P35869 whole entry, looked up): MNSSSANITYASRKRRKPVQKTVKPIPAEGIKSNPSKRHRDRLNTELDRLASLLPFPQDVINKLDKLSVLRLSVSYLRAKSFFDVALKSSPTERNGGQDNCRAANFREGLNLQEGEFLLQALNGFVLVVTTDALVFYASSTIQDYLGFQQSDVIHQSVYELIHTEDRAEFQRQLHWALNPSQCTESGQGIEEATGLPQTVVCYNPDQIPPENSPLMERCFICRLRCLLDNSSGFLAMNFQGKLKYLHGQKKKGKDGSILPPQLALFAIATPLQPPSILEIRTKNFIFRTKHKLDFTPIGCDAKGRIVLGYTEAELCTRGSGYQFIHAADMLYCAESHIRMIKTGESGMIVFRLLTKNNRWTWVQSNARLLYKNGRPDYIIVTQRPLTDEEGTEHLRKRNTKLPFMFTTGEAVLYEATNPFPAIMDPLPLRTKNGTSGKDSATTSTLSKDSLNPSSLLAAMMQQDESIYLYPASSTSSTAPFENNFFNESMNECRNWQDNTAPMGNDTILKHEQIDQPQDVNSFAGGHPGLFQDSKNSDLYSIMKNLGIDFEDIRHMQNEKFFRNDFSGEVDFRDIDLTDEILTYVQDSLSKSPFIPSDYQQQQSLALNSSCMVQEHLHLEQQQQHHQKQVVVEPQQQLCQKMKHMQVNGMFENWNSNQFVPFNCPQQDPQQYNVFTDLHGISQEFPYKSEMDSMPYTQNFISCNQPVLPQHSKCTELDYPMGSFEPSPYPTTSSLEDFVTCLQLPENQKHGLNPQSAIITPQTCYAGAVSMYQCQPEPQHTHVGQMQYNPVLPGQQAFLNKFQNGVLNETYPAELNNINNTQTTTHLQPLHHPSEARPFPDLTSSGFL
How it was run: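 Luminescence read-out: ONE-Glo reagent, 30 min at room temperature, in HG2L7.5c1 HepG2 reporter cells treated 24 h at 37C. Viability was measured beforehand by CellTiter-Fluor fluorescence after 30 min at 37C.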

[2] = qHTS assay to identify small molecule that activate the aryl hydrocarbon receptor (AhR) signaling pathway - cell viability counter screen (AID 743086);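 further: HepG2 liver cells carrying the AhR DRE luciferase reporter; series mostly up to about 70 µM; nearly all actives have a fitted effect of over 45% in size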
How it was run: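 Cytotoxicity counter screen: CellTiter-Fluor signal (30 min, 37 C) in 4000 HepG2 cells/well carrying the DRE-luciferase reporter, following 24 h compound exposure at 37 C.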

[3] = target: Peroxisome proliferator-activated receptor gamma (Homo sapiens) (UniProt P37231); experiment: qHTS assay to identify small molecule agonists of the peroxisome proliferator-activated receptor gamma (PPARg) signaling pathway (AID 743094; active means well fitted activation curve with a large enough effect in the signal ratio in the repeat runs, not every such curve was filed as active; the % refers to the signal ratio; further: potency means the concentration at half of the fitted maximal effect)
Peroxisome proliferator-activated receptor gamma (Homo sapiens), sequence (P37231 whole entry, looked up): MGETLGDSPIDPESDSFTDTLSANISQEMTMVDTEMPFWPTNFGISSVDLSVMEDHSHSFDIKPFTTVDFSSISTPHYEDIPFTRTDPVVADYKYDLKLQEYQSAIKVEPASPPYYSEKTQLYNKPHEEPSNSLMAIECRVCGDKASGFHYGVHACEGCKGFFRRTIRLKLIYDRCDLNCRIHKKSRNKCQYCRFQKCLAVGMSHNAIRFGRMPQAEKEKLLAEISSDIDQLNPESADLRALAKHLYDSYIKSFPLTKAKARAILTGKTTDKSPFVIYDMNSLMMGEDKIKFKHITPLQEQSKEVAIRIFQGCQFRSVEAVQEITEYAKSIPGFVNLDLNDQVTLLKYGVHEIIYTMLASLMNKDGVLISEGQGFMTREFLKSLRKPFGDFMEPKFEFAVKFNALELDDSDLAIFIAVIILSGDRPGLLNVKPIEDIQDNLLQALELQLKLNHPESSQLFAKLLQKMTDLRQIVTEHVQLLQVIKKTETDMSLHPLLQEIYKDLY
How it was run: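 Fluorescence-based beta-lactamase readout in HEK293H PPARg UAS-bla cells after 17 h compound exposure (37C) and 1 h B/G FRET substrate incubation at room temperature.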

[4] = target: Peroxisome proliferator-activated receptor gamma (Homo sapiens) (UniProt P37231); experiment: qHTS assay to identify small molecule antagonists of the peroxisome proliferator-activated receptor gamma (PPARg) signaling pathway (AID 743191; calls by dose curve; further: nearly all actives have a fitted effect of over 30% in size; further: potency means the concentration at half of the fitted maximal effect)
How it was run: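 Beta-lactamase reporter under UAS control in HEK293H PPARg-bla cells; compound treatment 17 h at 37C. Read-out: fluorescence intensity after 1 h room-temperature incubation with LiveBLAzer B/G FRET substrate.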

[5] = qHTS assay to identify small molecule antagonists of the peroxisome proliferator-activated receptor gamma (PPARg) signaling pathway - cell viability counter screen (AID 743194); further: nearly all actives have a fitted effect of over 55% in size
How it was run: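 Viability was measured as CellTiter-Glo luminescence in GeneBLAzer PPARg UAS-bla HEK293H cells. These cells had been exposed 17 h at 37 C to compounds together with rosiglitazone at 50 nM final, with the beta-lactamase readout taken in the same wells.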

[6] = qHTS assay for small molecule agonists of the antioxidant response element (ARE) signaling pathway - cell viability counter screen (AID 743203; calls by dose curve; further: nearly all actives have a fitted effect of over 55% in size)
How it was run: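 Parallel cytotoxicity read-out for the ARE-bla screen: HepG2 reporter cells, 16 hrs with compounds, then CellTiter-Glo luminescence.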

[7] = qHTS assay for small molecule activators of the heat shock response signaling pathway (AID 743210; active means well fitted activation curve with a large enough effect in the signal ratio in the repeat runs, with a control signal flat, not every such curve was filed as active; the % refers to the signal ratio; further: series mostly up to about 63 µM)
How it was run: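 Compound exposure lasted 5 h at 37 C in HeLa cells carrying a heat-shock-element-driven beta-lactamase reporter. Read-out: fluorescence intensity after 2.5 h room-temperature loading with LiveBLAzer B/G FRET substrate.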

[8] = qHTS assay to identify small molecule agonists of the peroxisome proliferator-activated receptor delta (PPARd) signaling pathway - cell viability counter screen (AID 743211); further: nearly all actives have a fitted effect of over 55% in size
How it was run: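 Read-out: CellTiter-Glo luminescence, 30 min RT, measured in the same wells as the beta-lactamase reporter. Cells: GeneBLAzer PPAR delta UAS-bla HEK293H, 3000 cells/well, compound exposure 17 h at 37C.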

[9] = qHTS assay for small molecule agonists of the antioxidant response element (ARE) signaling pathway (AID 743202; active means well fitted activation curve with a large enough effect in the signal ratio in the repeat runs, not every such curve was filed as active; the % refers to the signal ratio)
How it was run: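 After 16 hours of compound treatment at 37 C, HepG2 cells with a stably integrated ARE-driven beta-lactamase reporter were loaded 2 hours at room temperature with LiveBLAzer B/G FRET substrate and fluorescence intensity measured.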

[10] = qHTS assay for small molecule activators of the heat shock response signaling pathway - cell viability counter screen (AID 743209); further: nearly all actives have a fitted effect of over 50% in size
How it was run: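 To flag cytotoxic compounds, HSE-bla HeLa cells plated at 1500 cells/well were dosed for 5 h at 37 C, followed by the reporter FRET read and then CellTiter-Glo, with luminescence recorded 30 min after reagent addition.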
On the % scale 0 is the no-effect control and ±100 the full control effect.

CCCCc1nc(Cl)c(CO)n1Cc1ccc(-c2ccccc2-c2nn[nH]n2)cc1
active: Potency [3] 23.9 µM
inactive: Potency [1] | Potency [2] | Potency [4] | outcome [5] | outcome [6] | outcome [7] | outcome [8]

O=C(O)c1cc(C(=O)O)cc(C(=O)O)c1
inactive: Potency [1] | Potency [2] | Potency [3] | Potency [4] | Potency [9] | outcome [6] | outcome [10] | outcome [7] | outcome [8]

CNC(=O)Nc1ccc(Cl)c(Cl)c1
active: Potency [1] 54.5 µM
inactive: Potency [2] | Potency [3] | outcome [5] | Potency [9] | outcome [6] | outcome [10] | outcome [7] | outcome [8]

O=C(O)CNC(=O)c1ccccc1
inactive: Potency [1] | Potency [2] | Potency [3] | outcome [5] | Potency [9] | outcome [6] | outcome [10]

Cc1cc(C)c(N=Nc2c(O)c(S(=O)(=O)O)cc3cc(S(=O)(=O)O)ccc23)cc1C
inactive: activation [1] -3.38% [at 8.47 µM] | viability change, negative = cytotoxic [2] -19.3% [at 8.47 µM] | activation [3] -9.42% [at 7.08 µM] | activity change, negative = cytotoxicity [5] -10.4% [at 5.95 µM] | activation [9] -8.59% [at 8.36 µM] | viability change, negative = cytotoxic [6] -2.33% [at 8.36 µM] | activation [7] -0.565% [at 5.95 µM] | activity change, negative = cytotoxicity [8] -0.611% [at 5.95 µM]

Clc1cc(Cl)cc(Cl)c1
inactive: Potency [1] | Potency [2] | Potency [3] | outcome [5] | Potency [9] | outcome [6] | outcome [10] | outcome [7] | outcome [8]

CC1=CC(=O)[C@H]2C[C@@H]1C2(C)C
inactive: Potency [1] | Potency [2] | Potency [3] | Potency [4] | Potency [9] | outcome [6] | outcome [10] | outcome [7] | outcome [8]

CCN[C@H]1C[C@H](C)S(=O)(=O)c2sc(S(N)(=O)=O)cc21
inactive: Potency [1] | Potency [2] | Potency [3] | Potency [4] | Potency [9] | outcome [6] | outcome [7] | outcome [8]

CC/C=C\CCOC(C)OCC (centres undefined)
inactive: Potency [1] | Potency [2] | Potency [3] | Potency [4] | outcome [10] | outcome [7] | outcome [8]

O=C(c1ccccc1O)c1ccccc1O
inactive: Potency [1] | Potency [2] | Potency [3] | outcome [6] | outcome [10] | outcome [7] | outcome [8]
active: Potency [4] 43.2 µM

C=COC(=O)C(C)(CC)CCC(C)C (centres undefined)
inactive: Potency [1] | Potency [2] | Potency [3] | Potency [4] | Potency [9] | outcome [6] | outcome [10] | outcome [7] | outcome [8]

FB(F)F
inactive: Potency [1] | Potency [2] | Potency [3] | outcome [5] | Potency [9] | outcome [6] | outcome [8]

CCN(CC#N)c1cccc(C)c1
inactive: Potency [1] | Potency [2] | Potency [3] | outcome [5] | Potency [9] | outcome [6] | outcome [7] | outcome [8]

CC(C)CCCO
inactive: Potency [1] | Potency [2] | Potency [3] | outcome [5] | Potency [9] | outcome [6] | outcome [10] | outcome [8]

COc1ccc2cc1Oc1cc3c(cc1OC)CC[N+](C)(C)[C@H]3Cc1ccc(cc1)Oc1c(OC)c(OC)cc3c1[C@@H](C2)[N+](C)(C)CC3
inactive: Potency [1] | Potency [2] | Potency [3] | Potency [4] | Potency [9] | outcome [6] | outcome [10] | outcome [8]

CCNS(=O)(=O)c1ccc(C)cc1
inactive: Potency [1] | Potency [2] | Potency [3] | Potency [4] | outcome [6] | outcome [10] | outcome [8]

OCCCCCO
inactive: Potency [1] | Potency [2] | Potency [3] | Potency [4] | Potency [9] | outcome [6] | outcome [10] | outcome [7]

CC(C)CC(C)(N)C#N (centres undefined)
inactive: Potency [1] | Potency [2] | Potency [3] | Potency [4] | Potency [9] | outcome [6] | outcome [10] | outcome [7] | outcome [8]

CCOC(=O)C1=NOC(c2ccccc2)(c2ccccc2)C1
inactive: Potency [1] | Potency [2] | Potency [3] | Potency [4] | Potency [9] | outcome [6] | outcome [10] | outcome [8]

c1ccc(CCc2ccccc2)cc1
inactive: Potency [1] | Potency [2] | Potency [3] | Potency [4] | outcome [6] | outcome [8]

CC(=O)c1cnccn1
inactive: Potency [1] | Potency [2] | Potency [3] | outcome [5] | Potency [9] | outcome [6] | outcome [10] | outcome [8]

CC(C)(N)C#N
inactive: Potency [1] | Potency [2] | Potency [3] | Potency [4] | Potency [9] | outcome [6] | outcome [7] | outcome [8]

CC(=O)N[C@H]1[C@H]([C@H](O)[C@H](O)CO)OC(C(=O)O)=C[C@@H]1N=C(N)N
inactive: Potency [1] | Potency [2] | Potency [3] | outcome [5] | Potency [9] | outcome [6] | outcome [7] | outcome [8]

COc1ccccc1OCC1CNC(=O)O1 (centres undefined)
inactive: Potency [1] | Potency [2] | Potency [3] | outcome [5] | Potency [9] | outcome [6] | outcome [10] | outcome [7] | outcome [8]

CN(C)C(=O)Oc1cccc([N+](C)(C)C)c1
inactive: Potency [1] | Potency [2] | Potency [3] | outcome [5] | Potency [9] | outcome [6] | outcome [7] | outcome [8]

Cc1ccccc1N=C(N)N=C(N)N
inactive: Potency [1] | Potency [2] | Potency [3] | outcome [5] | Potency [9] | outcome [6] | outcome [7] | outcome [8]
